# From PubChem BioAssay (NCI)
# Values joined by “and” are separate entries in the source; they are usually repeats but may differ in a detail not shown here. Equal values may be shown once. Compounds without any hit were thinned out: in the full panel of roughly 83,000, 20% have a hit.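 Plates (96-well) were seeded with cells, treated with compound at one concentration, and incubated for 48 hours before percent growth was determined.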 Unmarked numbers belong to inactive results. Active and inactive are the calls of the source. Rule for the calls: active = growth percent below 10; inactive = the rest.
# Test system: MDA-MB-468 breast
# Assay: NCI-60 one-dose screen, 48 h (100 = growth as untreated, 0 = no growth, -100 = all killed)
# Details: 10 µM unless noted
row,Structure (SMILES),growth
1,COc1cc(/C=C2/C=C(c3ccccc3)N(CCc3ccc(S(N)(=O)=O)cc3)C2=O)cc(OC)c1OC,94.7%
2,COC(=O)c1ccccc1C(=O)c1c(C)cc(C)cc1C,103%
3,CCCCNC(=O)c1ccccc1C,82.3%
4,CC(C)=CCc1ccc(O)c(=O)cc1C(C)C,-24.2% (active)
5,C=CC[N+]1(CCO)CCN=C1CCCCCCCCCCCCC (stereo not given),-78.3% (active)
6,CC(C)c1ccc(-n2c(=S)[nH]c3sc4cc(O)ccc4c3c2=O)cc1,96.5%
7,C#C[C@]1(O)CCC2C3CCc4cc(OC5CCCC5)ccc4C3CC[C@@]21C (stereo not given in full),69.1%
8,CCN1C(=S)N(CC)C2C1NC(=S)N2/N=C/C=C/c1ccccc1OC (stereo not given),9.04% (active)
9,CC/C(=C(/c1ccc(O)cc1)c1ccc(OCCN2CCCCCC2)cc1)c1ccc(Cl)cc1,38.6%
10,Nc1nc(SC/C=C/CCl)c2[nH]cnc2n1,103% and 127%
11,O=S(=O)(c1ccccc1)n1ccc(-c2ccc3c(c2)CCO3)n1,42.4%
12,CC(=O)Nc1nc(C)c(C(=O)N/N=C/c2cccn2C)s1,111%
13,CC1=NN(c2ccc(Cl)cc2)CC1(C)N=O (stereo not given),7.84% (active)
14,Cc1nc2sc(C(=O)Nc3cccc4ccccc34)c(N)c2cc1C(O)c1ccccc1 (stereo not given),18.1%
15,COc1cc(OC)cc(-c2n/c(=C\c3c(O)[nH]c4ccc(OC)cc34)cc3c2=Nc2ccccc2-3)c1,88.4%
16,COc1ccc(-c2nnc(COc3ccc(C(=O)/C=C/c4ccco4)cc3)o2)cc1,20.4%
17,Cc1ccc(CSc2nc(-c3ccc(Cl)cc3)c(C#N)c(N3CCNCC3)n2)cc1,81.5%
18,CCN(CC)CCCC(C)Nc1cc(-c2cccc(OC(F)(F)F)c2)nc2ccc(N3CCCC3)cc12 (stereo not given),-56.3% (active)
19,CCOc1ccc2nc(NC(=O)Nc3ccccc3C)sc2c1,20.4%
20,COc1ccc(-c2coc3c(CO)c(O)ccc3c2=O)cc1,82.9%

row,Structure (SMILES),growth
1,NC1=NN=C2N(N)C(=O)c3cnn(-c4ccccc4)c3N2c2nc(-c3ccccc3)cc(-c3ccccc3)c21,110%
2,O=C1OCC2=C1C(c1cccc(Cl)c1)c1cc3c(cc1N2CCO)OCO3 (stereo not given),-10.2% (active)
3,N#CC(C#N)=NO,93.2%
4,CN1CCN(Cc2ccc(NC(=O)c3cncc(C#Cc4cnn5cccnc45)c3)cc2C(F)(F)F)CC1,25.4%
5,CCOC(=O)C1=C(C)N=C2SC=C(c3ccc(F)cc3)N2[C@H]1c1cn(-c2ccccc2)nc1-c1ccc(Cl)cc1,91.1%
6,CN=C(N)N/N=C(\c1ccccc1)c1ccc(Br)cc1,1.8% (active)
7,CCN(CC)S(=O)(=O)c1ccc(S(=O)(=O)N2CCC[C@@H](C(=O)N3CCN(C(=O)OC(C)(C)C)CC3)C2)cc1,15.6%
8,c1cc(OCCN2CCCCCC2)ccc1CNc1ccc2nc(CCC3CCCCC3)[nH]c2c1,58.2%
9,C=CCn1c(SCC(=O)Nc2ccc(C(=O)/C=C/c3ccc(C)cc3)cc2)nnc1-c1c[nH]c2ccccc12,85.3%
10,O=C(C(=Cc1ccccc1)C(=O)c1ccccc1)c1ccccc1,63.4% and 89.4%
11,COc1cc(C)c(Cc2cnc(N)nc2N)cc1OC,116%
12,Nc1cc(Br)c(-c2nnc(CCC(=O)c3nc4ccccc4[nH]3)o2)c(Br)c1,16.9%
13,CN(C)c1ccc(-c2ccc(-c3ccc(C(=N)N)cn3)o2)cc1,-64.4% (active)
14,NC1=Nc2cc(OCCCN3Cc4ccccc4C3)c(OCC3CC3)cc2C12CCCC2,31.9%
15,C#CC(=O)Nc1cccc2c1cc(C)n2-c1nc2c(c(NCc3ccccc3)n1)CCCC2,-63.3% (active)
16,CCC(C)[C@@H]1NC(=O)[C@@H]2CCCN2C(=O)[C@H](Cc2ccccc2)NC(=O)[C@@H]2CCCN2C(=O)[C@H](Cc2ccccc2)NC(=O)[C@@H]2CCCN2C(=O)[C@H](Cc2ccccc2)NC1=O (stereo not given in full),116%
17,CCOC(=O)OCC(=O)[C@@]1(O)CC[C@H]2[C@@H]3CCC4=CC(=O)CC[C@]4(C)[C@H]3[C@@H](O)C[C@@]21C,123%
18,C[C@]12CC[C@@H]3c4ccc(O)c([N+](=O)[O-])c4CC[C@H]3[C@@H]1CCC2=O,71%
19,Cc1ccc(Oc2nc3ccccc3cc2-c2nnc(Cn3c(COc4ccccc4)nc4ccccc43)o2)cc1,92.1%
20,C=CC(=O)N1CCN(c2cccc(Oc3nccc(Nc4nnc(-c5ccc(Br)cc5)s4)n3)c2)CC1,84.4%
